The values below come from PubChem BioAssay (NCATS).

Results filed as inconclusive are left out. Where a call stands in place of a potency, no number is given. Active and inactive are the calls of the source. The call rests on the fitted dose curve; in most records, active means well fitted cell-killing curve with a large enough effect; inconclusive means small, poorly fitted or top-dose-only effect; inactive means flat fitted curve, though single readings scatter.
Potency means the concentration at half of the fitted maximal effect.

A short description of the experiment: Quantitative highthroughput screen to assess conditional lethalithy of NOMO1 cells grown in RPMI1640 with dialyzed fetal bovine serum (RPMI+ds) (AID 1963877). Further: nearly all actives have a fitted effect of over 30% in size. To be noted: NOMO1 in RPMI+dialyzed FBS viability, ATP luminescence, 48 h; series mostly up to 45.8 µM. The source says: Assay Provider: Jason Cantor Ph.D.
Department of Biochemistry
University of Wisconsin-Madison, Madison, WI, USA
Chemical screening studies have identified drug sensitivities across hundreds of cancer cell lines but most putative therapeutics fail to translate. Discovery and development of drug candidates in models that more accurately reflect nutrient levels in human blood is a major challenge. Here we performed high-throughput screens in conventional versus Human Plasma-Like Medium (HPLM) to identify compounds that were "missed" when screening using the artificial culture condition. Sets of conditional anticancer compounds spanned phases of clinical development and included non-oncology drugs were assessed. […] We also traced conditional phenotypes for several chemotherapeutics to availability of HPLM-specific metabolites and confirmed others for compounds whose reported targets are encoded by nonessential genes. Our findings establish generalizable strategies for exploiting conditional lethality in HPLM to reveal therapeutic candidates and mechanisms of action in cancer cells.
Described herein are the results of each viability screens against three cell lines: NOMO1 (an acute myeloid leukemia cell line); P12-Ichikawa (a T-cell acute lymphoblastic leukemia); and SEM (a B-cell ALL). Each assay was screened using 3 different cell culture media: homemade human plasma-Like medium with 10% dialyzed fetal bovine serum (HPLM+ds); RPMI1640 with 10% untreated FBS and 5mM glucose (RPMI+s); and RPMI1640 with 10% dialyzed fetal bovine serum and 5 mM glucose (RPMI+ds).
PROTOCOL TABLE (as described by Inglese J, Shamu CE and Guy RK. 2007)
SEQUENCE No. (e.g., 1, 2, 3, etc.); […] (e.g., Cells, Incubation, Reagent, etc.); VALUE and DESCRIPTION.
1; Cells; 5 uL; white, solid bottom 1536-well Greiner assay plate.
2; Compounds; 23 nL; Kalypsis pin tool (Wako USA) equipped with a 1536-well pin head to transfer to the assay plates.
3; Incubation; 48 hours; 37C incubation.
4; Reagent; 3 uL; CellTiter Glo (Promega).
5; Incubation; 5 min, room temperature
6; Detection; Luminescence, Viewlux PerkinElmer.
NOTES (numbers refer to Sequence numbers above)
1. Briefly, 5 ul of cell reagent was dispensed using a Multidrop Combi Dispenser. The NOMO1 and SEM cells were plated at 500 cells/well and the P12-Ichikawa line at 1000 cells/well.
2. After seeding the cells, 23 nL of MIPE 4.1 library compounds (in DMSO) were added to each plate using a Kalypsys 1536 Pintool dispenser. Bortezomib at final concentration of […] and DMSO were added to each plate as positive and negative controls respectively. For each screen, MIPE 4.1 compounds were added over an eleven-point concentration range […] in 3-fold dilutions.
3. Each plate was covered with a stainless steel gasketed lid to prevent evaporation and incubated for 48 hour at 37C, 95% relative humidity, and 5% CO2.
4-5. Three microliter CellTilter-GloTM luminescent substrate mix (Promega) reagent was added to the assay plate and incubated at room temperature for 5 min.
6. The luminescence signal was measured using a ViewLux (PerkinElmer) multiplate reader with a 2 second exposure time per plate. Data for each compound were normalized as percent viability such that measurements for DMSO and the empty well controls in each plate were defined as 100% and 0%, respectively.
On to `CCOC(=O)c1c(C)n(C)c2ccc(O)cc12`, for which the Potency entry is “inactive”. The value for `Clc1ccc(-c2nc3sccn3c2C=NOCc2ccc(Cl)c(Cl)c2)cc1` was “inactive”; that for `CC[C@H](NC(=O)[C@H](C)NC)C(=O)N1C[C@@H](O)C[C@H]1Cc1c(-c2[nH]c3cc(F)ccc3c2C[C@H]2C[C@H](O)CN2C(=O)[C@H](CC)NC(=O)[C@H](C)NC)[nH]c2cc(F)ccc12` was 2.35 µM (active). With `CC(=O)OCC(=O)[C@@]1(O)CC[C@H]2[C@@H]3CCC4=CC(=O)C=C[C@]4(C)[C@@H]3[C@@H](O)C[C@@]21C` the entry was “inactive”; with `COc1ccc(Nc2nccc(NCCO)n2)cc1`, “inactive”; with `COc1cc(NC(=O)c2ccc(-c3ccc(Cl)cc3)o2)cc(OC)c1`, 2.35 µM (active). For the compound `CN[C@H]1[C@@H](O)[C@@H]2O[C@@H]3O[C@H](C)CC(=O)[C@]3(O)O[C@@H]2[C@@H](NC)[C@H]1O`, the Potency result is “inactive”. As to `CCC(=O)NCC[C@@H]1CCc2ccc3c(c21)CCO3`, the Potency entry is “inactive”. With `CC(C)C[C@H](NC(=O)[C@@H](O)[C@H](N)Cc1ccccc1)C(=O)O` the figure was 20.9 µM (active). With `CCCCc1oc2ccc(NS(C)(=O)=O)cc2c1C(=O)c1ccc(OCCCN(CCCC)CCCC)cc1` the figure was 2.09 µM (active); with `NS(=O)(=O)c1cc(C(=O)O)c(NCc2ccco2)cc1Cl`, “inactive”. For the compound `COC(=O)C1=C(C)NC(C)=C(C(=O)OCCN2CCN(C(c3ccccc3)c3ccccc3)CC2)C1c1cccc([N+](=O)[O-])c1` (stereo not given), the Potency result was “inactive”. With `COc1ccc2cc([C@H](C)C(=O)O)ccc2c1` the entry was “inactive”. Regarding `O=C1C(Cl)=C(NCCN2CCOCC2)C(=O)c2ncccc21`, the Potency was 9.35 µM (active). The value for `Nc1cc(C(Cl)=C(Cl)Cl)c(S(N)(=O)=O)cc1S(N)(=O)=O` was 7.43 µM (active); that for `C=C1CCC2[C@](C)(CO)C(O)CC[C@]2(C)C1CC=C1C(=O)OCC1O` (stereo not given in full) was “inactive”; that for `CC(C)(C)[N+]([O-])=Cc1ccc(S(=O)(=O)O)cc1S(=O)(=O)O` was “inactive”. For the compound `OC[C@H]1O[C@@H](Oc2ccc(O)cc2)[C@H](O)[C@@H](O)[C@H]1O`, the Potency entry is “inactive”. The value for `CCN(CC)CCOc1ccc(Nc2ncc3cc(-c4c(Cl)cccc4Cl)c(=O)n(C)c3n2)cc1` was 2.96 µM (active); that for `O=C(O)c1cc(=O)[nH]c(=O)[nH]1` was “inactive”; that for `c1cc(CN2CCCNCCNCCCNCC2)ccc1CN1CCCNCCNCCCNCC1` was “inactive”. With `CC(C)(C)NC(=O)[C@H]1CN(Cc2cccnc2)CCN1C[C@@H](O)C[C@@H](Cc1ccccc1)C(=O)N[C@H]1c2ccccc2C[C@H]1O` the entry was “inactive”. In the case of `CCC(C)N(C)C(=O)c1cc2ccccc2c(-c2ccccc2Cl)n1` (stereo not given), the Potency result is “inactive”. With `OCC(O)C(O)C(O)CO` (stereo not given) the entry was “inactive”.

Regarding `COc1ccc([C@@H]2CNC(=O)C2)cc1OC1CCCC1`, the Potency entry is “inactive”. With `COc1cc2nc(N3CCCN(C)CC3)nc(NC3CCN(Cc4ccccc4)CC3)c2cc1OC` the figure was 5.26 µM (active); with `O=C(c1ccc(F)cc1)C1CCN(CCn2c(=O)[nH]c3ccccc3c2=O)CC1`, “inactive”. With `O=C(Nc1ccc(Oc2ccnc3[nH]ccc23)c(F)c1)c1cccn(-c2ccc(F)cc2)c1=O` the entry was “inactive”; with `N#CC(=Cc1ccc(O)c(O)c1)C(=O)NCc1ccccc1`, “inactive”; with `CCOC(=O)C1=C(C)NC(=S)NC1c1cccc(O)c1` (stereo not given), 0.264 µM (active).

As for `C=CC(=O)Nc1cc2c(Nc3ccc(F)c(Cl)c3)ncnc2cc1C#CC(C)(C)N1CCN(C)CC1`, the Potency was 5.26 µM (active). With `NCCCC(N)(C(=O)O)C(F)F` (stereo not given) the entry was “inactive”; with `CNC(=O)c1ccc(-c2cnc3ncc(Cc4ccc5ncccc5c4)n3n2)cc1F`, “inactive”; with `Nc1ncnc2c1ncn2[C@@H]1O[C@H](CO)[C@@H](O)[C@@H]1O`, 8.33 µM (active). The value for `O=C(CCCCCCC(=O)Nc1ccc([C@H]2O[C@@H](CSc3nc(-c4ccccc4)c(-c4ccccc4)o3)C[C@@H](c3ccc(CO)cc3)O2)cc1)NO` was 9.35 µM (active); that for `COc1cc(C=CC(=O)CC(=O)C=Cc2ccc(O)c(OC)c2)ccc1O` was 42.9 µM (active). The value for `OC[C@H]1O[C@@H](Oc2cc(O)cc(C=Cc3ccc(O)cc3)c2)[C@H](O)[C@@H](O)[C@H]1O` was 2.35 µM (active); that for `O=C(NCCCNc1nc(Nc2cccc(NC(=O)N3CCCC3)c2)ncc1I)c1cccs1` was “inactive”; that for `Cc1c(OCC(F)(F)F)ccnc1CS(=O)c1nc2ccccc2[nH]1` (stereo not given) was “inactive”.

Regarding `CN(Cc1cc(Br)cc(Br)c1N)C1CCCCC1`, the Potency result is “inactive”.
